Experimental data as given in PubChem BioAssay AID1159580 (chemical genetic matrix, 2015).
Among all 5,500 compounds or so, about 2,000 (36%) were called active. Inconclusive results (about 18%) are left out. Rule as the data show it: active = normalized growth mostly below about 0.91 (no sharp cut-off); inconclusive = no clear call, values can overlap the other calls; inactive = mostly above about 0.92. Some of the results follow.

Assay: chemical genetic growth profiling, strain panel (AID 1159580);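 also: tested at 20 µM; growth read once vehicle control cultures reached saturation at 30 °C; 1 = growth at the plate median or of vehicle wells; lower values mean less growth of the strain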
Settings: growth OD

Measured: normalized growth

CC1(C)C(=O)C=C[C@@]2(C)C1C[C@@H](O)[C@]1(C)C2CC[C@@]2(C)[C@H](c3ccoc3)OC(=O)[C@H]3O[C@]321 (stereo partly specified)
inactive: S. cerevisiae deletion strains, locus YJR066W, strain TOR1, hits give low values 0.938 | S. cerevisiae deletion strains, locus YKL009W, strain mrt4, hits give low values 0.95 | S. cerevisiae deletion strains, locus YKL068W, hits give low values 0.973 | S. cerevisiae deletion strains, locus YKL085W, strain MDH1 (second series), hits give low values 0.973 | S. cerevisiae deletion strains, locus YKL085W, strain MDH1, hits give low values 0.973 | S. cerevisiae deletion strains, locus YKL160W, strain elf1, hits give low values 1 | S. cerevisiae deletion strains, locus YKL190W, strain CNB1, hits give low values 0.983 | S. cerevisiae deletion strains, locus YKR001C, strain vps1, hits give low values 0.963 | S. cerevisiae deletion strains, locus YKR026C, strain gcn3, hits give low values 0.995 | S. cerevisiae deletion strains, locus YKR091W, strain srl3, hits give low values 0.989 | S. cerevisiae deletion strains, locus YLL001W, strain dnm1, hits give low values 1.01 | S. cerevisiae deletion strains, locus YLL026W, hits give low values 1 | S. cerevisiae deletion strains, locus YLL041C, strain sdh2, hits give low values 0.992 | S. cerevisiae deletion strains, locus YLR027C, strain aat2, hits give low values 1.02 | S. cerevisiae deletion strains, locus YLR039C, strain RIC1, hits give low values 0.972 | S. cerevisiae deletion strains, locus YLR058C, strain SHM2, hits give low values 0.959 | S. cerevisiae deletion strains, locus YLR102C, strain apc9, hits give low values 0.983 | S. cerevisiae deletion strains, locus YLR113W, strain HOG1, hits give low values 0.991 | S. cerevisiae deletion strains, locus YLR221C, strain rsa3, hits give low values 1 | S. cerevisiae deletion strains, locus YLR258W, strain gsy2, hits give low values 1.03 | S. cerevisiae deletion strains, locus YLR262C, strain YPT6 (second series), hits give low values 0.992 | S. cerevisiae deletion strains, locus YLR262C, strain YPT6, hits give low values 0.962 | S. cerevisiae deletion strains, locus YLR268W, strain sec22, hits give low values 0.952 | S. cerevisiae deletion strains, locus YLR320W, strain mms22, hits give low values 1.01 | S. cerevisiae deletion strains, locus YLR330W, strain CHS5, hits give low values 0.987 | S. cerevisiae deletion strains, locus YLR342W, strain FKS1 (second series), hits give low values 1.02 | S. cerevisiae deletion strains, locus YLR342W, strain FKS1, hits give low values 1.02 | S. cerevisiae deletion strains, locus YLR357W, strain rsc2, hits give low values 0.965 | S. cerevisiae deletion strains, locus YLR370C, strain arc18, hits give low values 0.996 | S. cerevisiae deletion strains, locus YLR371W, strain rom2, hits give low values 0.99 | S. cerevisiae deletion strains, locus YLR384C, strain iki3, hits give low values 1 | S. cerevisiae deletion strains, locus YLR418C, strain cdc73, hits give low values 0.933 | S. cerevisiae deletion strains, locus YML016C, strain PPZ1, hits give low values 0.98 | S. cerevisiae deletion strains, locus YML032C, strain rad52, hits give low values 0.971 | S. cerevisiae deletion strains, locus YML120C, strain ndi1, hits give low values 1 | S. cerevisiae deletion strains, locus YML124C, strain tub3, hits give low values 0.989 | S. cerevisiae deletion strains, locus YMR058W, strain fet3, hits give low values 0.996 | S. cerevisiae deletion strains, locus YMR078C, strain ctf18, hits give low values 0.982 | S. cerevisiae deletion strains, locus YMR125W, strain sto1, hits give low values 0.984 | S. cerevisiae deletion strains, locus YMR129W, hits give low values 1.01 | S. cerevisiae deletion strains, locus YMR205C, strain PFK2, hits give low values 0.999 | S. cerevisiae deletion strains, locus YMR223W, strain ubp8, hits give low values 0.997 | S. cerevisiae deletion strains, locus YMR231W, strain pep5, hits give low values 0.992 | S. cerevisiae deletion strains, locus YMR307W, strain GAS1, hits give low values 0.954 | S. cerevisiae deletion strains, locus YNL067W, strain RPL9B, hits give low values 1.01 | S. cerevisiae deletion strains, locus YNL071W, strain lat1, hits give low values 1 | S. cerevisiae deletion strains, locus YNL183C, strain NPR1, hits give low values 0.963 | S. cerevisiae deletion strains, locus YNL209W, strain ssb2, hits give low values 1 | S. cerevisiae deletion strains, locus YNL233W, strain BNI4, hits give low values 1.01 | S. cerevisiae deletion strains, locus YNL248C, strain rpa49, hits give low values 0.917 | S. cerevisiae deletion strains, locus YNL250W, strain rad50, hits give low values 1 | S. cerevisiae deletion strains, locus YNL271C, strain bni1, hits give low values 0.984 | S. cerevisiae deletion strains, locus YNL298W, strain CLA4, hits give low values 0.995 | S. cerevisiae deletion strains, locus YNL307C, strain MCK1, hits give low values 0.989 | S. cerevisiae deletion strains, locus YNL322C, strain KRE1 (second series), hits give low values 1.01 | S. cerevisiae deletion strains, locus YNR049C, strain mso1, hits give low values 0.993 | S. cerevisiae deletion strains, locus YNR052C, strain pop2, hits give low values 0.992 | S. cerevisiae deletion strains, locus YOL012C, strain htz1 0.797 | S. cerevisiae deletion strains, locus YOL147C, strain pex11, hits give low values 0.997 | S. cerevisiae deletion strains, locus YOR001W, strain rrp6, hits give low values 0.986 | S. cerevisiae deletion strains, locus YOR061W, strain CKA2, hits give low values 0.952 | S. cerevisiae deletion strains, locus YOR069W, strain VPS5, hits give low values 0.992 | S. cerevisiae deletion strains, locus YOR070C, strain gyp1, hits give low values 1.03 | S. cerevisiae deletion strains, locus YOR080W, strain dia2, hits give low values 1.01 | S. cerevisiae deletion strains, locus YOR083W, strain WHI5, hits give low values 1 | S. cerevisiae deletion strains, locus YOR106W, strain vam3, hits give low values 0.996 | S. cerevisiae deletion strains, locus YOR136W, strain idh2, hits give low values 0.975 | S. cerevisiae deletion strains, locus YOR144C, strain elg1, hits give low values 0.986 | S. cerevisiae deletion strains, locus YOR184W, strain ser1, hits give low values 0.896 | S. cerevisiae deletion strains, locus YOR231W, strain MKK1, hits give low values 0.954 | S. cerevisiae deletion strains, locus YOR265W, strain rbl2, hits give low values 1.01 | S. cerevisiae deletion strains, locus YOR270C, strain vph1, hits give low values 0.97 | S. cerevisiae deletion strains, locus YOR290C, strain snf2, hits give low values 1 | S. cerevisiae deletion strains, locus YOR316C, strain cot1, hits give low values 0.985 | S. cerevisiae deletion strains, locus YPL051W, strain arl3, hits give low values 1.02 | S. cerevisiae deletion strains, locus YPL078C, strain atp4, hits give low values 1 | S. cerevisiae deletion strains, locus YPL106C, strain sse1, hits give low values 1.03 | S. cerevisiae deletion strains, locus YPL240C, strain hsp82, hits give low values 1 | S. cerevisiae deletion strains, locus YPL241C, strain CIN2, hits give low values 0.98 | S. cerevisiae deletion strains, locus YPL256C, strain CLN2, hits give low values 0.945 | S. cerevisiae deletion strains, locus YPR119W, strain clb2, hits give low values 0.985 | S. cerevisiae deletion strains, locus YPR141C, strain kar3, hits give low values 0.985 | S. cerevisiae deletion strains, locus YPR163C, strain tif3, hits give low values 0.98 | S. cerevisiae deletion strains, locus YPR167C, strain met16, hits give low values 0.99 | S. cerevisiae deletion strains, strain wtn01, hits give low values 0.96 | S. cerevisiae strains, strain wild type, hits give low values 0.97
